The source of these data is PubChem BioAssay (NCATS).

Assay [1] is described as follows: Validation of Assay for Modulators of Lamin A Splicing (AID 1459; active means well fitted curve in the direction sought with a large enough effect in the signal ratio; the % refers to the signal ratio;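 further: cells exposed to compound for two days before reading; 0% is about no effect; ratio rise marks activators and ratio drop marks inhibitors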). Summed up: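 S3 HeLa cells stably expressing a lamin A-EGFP splicing minigene and DsRed2 were seeded at 600 cells/well in Opti-MEM with 2% FBS, pin-dosed, and incubated 48 hrs at 37 °C, 5% CO2. Laser-scanning cytometry (488 nm) gave GFP/RFP total intensity ratio.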
A short description of assay [2]: Cell Viability - LYMP2-023 (AID 975).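 Further: cellular ATP measured by luciferase luminescence as viability proxy; plate controls were DMSO only for no effect and 92 µM tetraoctylammonium bromide control for full effect; nearly all actives have a fitted effect of over 55% in size.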 An outline of the steps:
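In this qHTS, ATP-based luciferase luminescence (CellTiter-Glo) is quantified in human lymphoblastoid cells after 24 hr compound treatment at 37 C; tetraoctylammonium bromide serves as positive control. Concentration-response curves are Hill-fitted to give AC50.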

Assay [3] in a line: Cell Viability - LYMP2-025 (AID 976).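 Further: plate controls were DMSO only for no effect and tetraoctylammonium bromide control for full effect.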 Summed up: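 Luminescent ATP readout after 24 hr treatment of a human lymphoblastoid line (LYMP2-025, 2500 cells/well, 37 C). Reagent developed 30 min at room temperature; AC50 fitted with the Hill equation.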
Assay [4] in a line: Cell Viability - LYMP2-002 (AID 977).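 Further: compound exposure lasted 24 h at 37 °C; plate controls were DMSO only for no effect and 92 µM tetraoctylammonium bromide for full effect.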 An outline of the steps:
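Human lymphoblastoid cells, 2500/well, complete medium; 5 h 37 C settle; compound 24 h 37 C; CellTiter-Glo, 30 min RT; luminescence. Decrease in ATP = cytotoxicity; AC50 via Hill equation.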

A short description of assay [5]: Cell Viability - LYMP2-006 (AID 978). Further: on the % scale 0 is the no-effect control and ±100 the full control effect; nearly all actives have a fitted effect of over 60% in size. Summed up: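 Human lymphoblastoid cells, 2500 per well, were preincubated 5 hr at 37 C, then exposed to compounds for 24 hr at 37 C in complete medium. Viability was read as intracellular ATP by CellTiter-Glo luminescence; AC50 from Hill-equation fits of qHTS concentration-response data.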
Assay [6] is described as follows: Cell Viability - LYMP2-007 (AID 979).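 Further: cells exposed to compound for 24 h before reading; 0% = DMSO only and the negative end = 92 µM tetraoctylammonium bromide; nearly all actives have a fitted effect of over 60% in size.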 Summed up: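 Measured via luciferase-based ATP quantitation: lymphoblastoid cells, 24 hr compound exposure at 37 C, AC50 from Hill fits.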
Assay [7] in a line: Cell Viability - LYMP2-008 (AID 980). Further: on the % scale 0 is the no-effect control and ±100 the full control effect; nearly all actives have a fitted effect of over 60% in size. An outline of the steps: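 Measured: ATP-dependent luminescence, proportional to viable cell number, in human lymphoblastoid cells treated 24 hr with compound in complete culture medium. Values are AC50s from Hill-equation modelling of qHTS titrations.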
Assay [8] is described as follows: Cell Viability - LYMP2-010 (AID 981). Further: on the % scale 0 is the no-effect control and ±100 the full control effect; nearly all actives have a fitted effect of over 55% in size. An outline of the steps: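 This 24 hr viability screen uses LYMP2-010 lymphoblastoid cells, quantifies ATP via luciferase luminescence, and derives AC50 from Hill fits of qHTS concentration-response data.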
Assay [9] can be described thus: Cell Viability - LYMP2-012 (AID 982).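 Further: cellular ATP by luciferase luminescence where a drop means cytotoxicity; cells exposed to compound for one day before reading; 0% = DMSO only and full loss = 92 µM tetraoctylammonium bromide; nearly all actives have a fitted effect of over 55% in size.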
Assay [10] is described as follows: Cell Viability - LYMP2-016 (AID 984). Further: on the % scale 0 is the no-effect control and ±100 the full control effect; nearly all actives have a fitted effect of over 55% in size. An outline of the steps: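 Human lymphoblastoid cells (LYMP2-016), 2500/well in complete medium, preincubated 5 hr at 37 C, then compound-treated 24 hr at 37 C. Intracellular ATP read by CellTiter-Glo luminescence after 30 min at room temperature; AC50 from Hill-equation concentration-response fits.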
Assay [11] can be described thus: Cell Viability - LYMP2-018 (AID 985).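 Further: plate controls were DMSO only for no effect and tetraoctylammonium bromide at 92 µM for full effect; nearly all actives have a fitted effect of over 50% in size.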 Summed up:
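In this qHTS viability assay, cells are treated for 24 hr and cellular ATP is quantified by luciferase-based luminescence, with tetraoctylammonium bromide as positive control.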

A short description of assay [12]: Cell Viability - LYMP2-020 (AID 986). Summed up: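 Cells at 2500 per well receive a 24 hr compound exposure at 37 C. Viability is measured as ATP-dependent luciferase luminescence, with AC50 modeled from qHTS concentration-response curves.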
Assay [13] can be described thus: Cell Viability - LYMP2-024 (AID 988).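 Further: plate controls were DMSO only for no effect and 92 µM tetraoctylammonium bromide for full effect; nearly all actives have a fitted effect of over 60% in size.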 Summed up: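 Cells at 2500 per well received compound for 24 hr after a 5 hr settling period. Viability was scored by CellTiter-Glo luminescence, with AC50 from Hill fits.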
Assay [14] can be described thus: Cell Viability - LYMP2-026 (AID 989). Further: on the % scale 0 is the no-effect control and ±100 the full control effect; nearly all actives have a fitted effect of over 50% in size. An outline of the steps:
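Acute toxicity screen in complete culture medium, with 24 hr compound exposure at 37 C. Viability read as cellular ATP via luciferase reaction, with tetraoctylammonium bromide (6.4pM to 92 uM) as positive control.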

Assay [15] concerns the target Alpha-galactosidase A (Homo sapiens) (UniProt P06280). Put plainly: Counterscreen for Glucocerebrosidase Inhibitors: qHTS Assay for Human alpha-Galactosidase at pH 4.5 (AID 992). Further: 0% is about no effect. Summed up: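 Each compound is preincubated briefly with 2 nM enzyme before substrate addition (80 uM); plates then sit 20 min at ambient temperature, are quenched with 1M NaOH/1M glycine, and read fluorometrically.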
In general terms: A counterscreen serves to expose hits that act by an unwanted route or on another target.

Assay [16] can be described thus: Cell Viability - LYMP1-002 - Assay at 24 hr (AID 993). Further: on the % scale 0 is the no-effect control and ±100 the full control effect. An outline of the steps: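 Viability was judged from intracellular ATP using a luciferase read-out, following a 24-hour compound incubation at 37 C of lymphoblastoid cells seeded at 2500 per well. Concentration-response data were fitted to the Hill equation for AC50.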
Assay [17] can be described thus: Cell Viability - LYMP1-002 - Assay at 40 hr (AID 994). Summed up: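 Concentration-dependent ATP loss after 40 hr treatment at 37 C defined toxicity; AC50 values were obtained by fitting the standard Hill equation.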
The target in assay [18] is Alpha-galactosidase (Coffea arabica) (UniProt Q42656). Put plainly: Counterscreen for Glucocerebrosidase Inhibitors: qHTS Assay for Coffee Bean alpha-Galactosidase at pH 5.9 (AID 998).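 Further: plate controls were uninhibited enzyme for no effect and no-enzyme basal signal for full effect.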 Summed up:
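Enzyme 2 nM + cpd (0.7 nM–77 uM titration) + 4-MU-alpha-Gal 80 uM, pH 5.9 citrate/Tween-20, RT 20 min, NaOH/glycine stop pH 10, fluor 365/440. Normalized to no-enzyme and full-activity controls; Hill-fit AC50.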

Assay [19] can be described thus: qHTS Assay for Lipid Storage Modulators (AID 1519; calls by dose curve; on activity change, negative = inhibition: on the % scale 0 is the no-effect control and ±100 the full control effect). To be noted: Drosophila S3 cells, BODIPY lipid droplet/cell ratio, laser cytometry, cells loaded with oleic acid; for activity change, negative = inhibition: at 57.5 µM (top of the series). An outline of the steps:
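Cells seeded at 5,000 per well were treated with compounds over a concentration series and loaded with oleic acid (400 uM, as added). Lipid droplet fluorescence (488 nm excitation, 500-530 nm channel) was read by laser-scanning cytometry and normalized to 20 uM Triacsin C.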
A general note: Quantitative high-throughput screening tests each substance at several concentrations.

Assay [20] deals with alpha-glucosidase (Oryza sativa, rice) (UniProt Q653V4). As to the kind of experiment: Counterscreen for Glucocerebrosidase Inhibitors: qHTS Assay for Rice alpha-Glucosidase at pH 5.0 (AID 997).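 Further: 0% = full activity with enzyme and -100% = basal without enzyme.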 An outline of the steps:
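Endpoint fluorogenic assay at pH 5.0: compounds (0.7 nM to 77 uM) titrated against 4 nM rice enzyme and 400 uM 4-MU-alpha-glucoside for 20 min at room temperature; NaOH/glycine stop, read ex 365/em 440 nm, Hill-fitted AC50.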

[21] abbreviates: measured here: cell count channel max response.
Setting [22] is: measured here: lipid channel max response.

Values joined by “and” are separate entries in the source; they are usually repeats but may differ in a detail not shown here. Identical values can stand only once. Records with an inconclusive call do not appear. Active and inactive are the calls of the source. Unless noted, the call rests on the fitted dose curve; in most records, active means well fitted curve in the direction sought with a large enough effect; inconclusive means small, poorly fitted or top-dose-only effect, or another doubt; inactive means no such curve, though single readings can be large; an effect the other way counts as inactive or inconclusive.

Chain of Alpha-galactosidase A (Homo sapiens) (P06280 whole entry, looked up): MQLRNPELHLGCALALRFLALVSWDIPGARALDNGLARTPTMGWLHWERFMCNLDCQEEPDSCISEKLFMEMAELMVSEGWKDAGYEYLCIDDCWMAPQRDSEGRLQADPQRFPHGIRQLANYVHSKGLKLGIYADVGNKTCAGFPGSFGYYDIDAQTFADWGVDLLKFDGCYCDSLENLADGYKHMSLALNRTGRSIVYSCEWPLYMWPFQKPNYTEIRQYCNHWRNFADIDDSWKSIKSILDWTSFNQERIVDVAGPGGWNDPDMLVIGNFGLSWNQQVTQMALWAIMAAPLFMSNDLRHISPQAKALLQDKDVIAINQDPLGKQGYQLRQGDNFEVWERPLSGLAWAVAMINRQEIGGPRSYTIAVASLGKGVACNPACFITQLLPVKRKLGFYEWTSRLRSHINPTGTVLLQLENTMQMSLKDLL
Chain of Alpha-galactosidase (Coffea arabica) (Q42656 whole entry, looked up): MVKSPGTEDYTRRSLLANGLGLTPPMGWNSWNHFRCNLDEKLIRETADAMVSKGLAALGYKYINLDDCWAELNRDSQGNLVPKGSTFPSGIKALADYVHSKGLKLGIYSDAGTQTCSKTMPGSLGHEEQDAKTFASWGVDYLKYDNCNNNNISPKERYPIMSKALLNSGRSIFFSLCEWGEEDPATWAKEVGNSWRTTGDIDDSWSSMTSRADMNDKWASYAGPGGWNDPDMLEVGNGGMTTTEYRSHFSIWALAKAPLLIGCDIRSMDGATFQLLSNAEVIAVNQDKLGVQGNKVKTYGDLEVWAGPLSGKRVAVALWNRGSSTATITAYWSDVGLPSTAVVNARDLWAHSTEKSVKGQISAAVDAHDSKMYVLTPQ

For the compound `COc1cc(CC(C)N)c(OC)cc1I` (configuration not stated), the call in assay [1] was inactive.
On the same count and under the same terms, in the case of `CC(N)[C@H](O)c1ccc(O)c(O)c1` (some centres not stated) it was “inactive”.
Take `NNC(N)=O`: the Potency entry in [2], in assay [3], in assay [4], in assay [5], in assay [6] and in assay [7] was “inactive” each time. Moreover, the Potency result in assay [8], in assay [9], in assay [10], in assay [11], in [12] and in assay [13] was “inactive” throughout. Further, the Potency entry in assay [14], in [16] and in assay [17] was “inactive” throughout. Besides, the compound was called inactive in assay [15], in assay [18] and in assay [1]. Further, in assay [19], the activity change, negative = inhibition was 1.16% (inactive). Moreover, the max response in assay [19] (setting [21]) is -7.78%; in assay [19] (setting [22]), -7.06%.
As for `C[N+]1(C)CCN(c2ccccc2)CC1`, the compound was classed as inactive in assay [15], in [18] and in [1]. Further, in assay [19], the activity change, negative = inhibition is 1.07% (inactive). Moreover, the figures for the max response in assay [19] (setting [21]) and in assay [19] (setting [22]) were -21.1% and -16.2%, respectively.
Take `C[N+](C)(C)CC#CCOC(=O)Nc1cccc(Cl)c1`: the outcome in [15], in [20], in assay [18] and in assay [1] was inactive. Further, in assay [19], the activity change, negative = inhibition is -0.494% (inactive). For the same compound, the max response was -7.08% in [19] (setting [21]) and -8.94% in assay [19] (setting [22]).
With `CCCN(CCC)[C@H]1CCc2c(F)ccc(O)c2C1`, the compound was called inactive in assay [15], in assay [20], in assay [18] and in assay [1].
With `CN1CCc2cccc(Cl)c2CC1`, the call in assay [15], in assay [20], in [18] and in assay [1] was inactive. Also, the activity change, negative = inhibition in assay [19] was 0.882% (inactive). Besides, the max response in assay [19] (setting [21]) was -8.27%; in assay [19] (setting [22]), -8.1%.
`c1ccc2cc(CC3=NCCN3)ccc2c1`: the result in assay [15], in assay [18] and in [1] was inactive. Also, in assay [19], the activity change, negative = inhibition was 1.13% (inactive). Moreover, the max response worked out at 29% in assay [19] (setting [21]) and 31.2% in assay [19] (setting [22]).
In the case of `CC(N)Cc1c[nH]c2ccc(OCc3cccs3)cc12` (configuration not stated), in [1], the compound was called inactive. For the same compound, the activity change, negative = inhibition in [19] is -0.884% (inactive). The max response in assay [19] (setting [21]) was -45.6%; in assay [19] (setting [22]), -46.5%.
On to `O=[N+]([O-])c1cc(O)c(O)c([N+](=O)[O-])c1`, for which the compound was called inactive in assay [15], in assay [18] and in assay [1]. Moreover, the activity change, negative = inhibition in assay [19] was 9.72% (inactive) and 0.381% (inactive). Moreover, the max response was 15.9% and 33.6% in assay [19] (setting [21]); 26.8% and 29.7% in [19] (setting [22]).
For the compound `O=C(O)c1cc[c]([Hg][Cl])cc1`, the call in assay [15] and in [1] was inactive. Besides, in assay [19], the activity change, negative = inhibition was 1.37% (inactive). Also, the max response in [19] (setting [21]) was -16.6%; in assay [19] (setting [22]) it was -15.1%.
On to `CP(=O)(O)C1=CCNCC1`, for which the call in [15], in assay [20], in assay [18] and in assay [1] was inactive.
